The source made the active and inactive calls. The call rests on the fitted dose curve; in most records, active means well fitted curve in the direction sought with a large enough effect in the repeat runs; inconclusive means weak or mixed curves; inactive means flat fitted curve, though single readings scatter.
Assay: qHTS assay to test for compound auto fluorescence at 460 nm (blue) in HEK293 cells (AID 720678)
Settings: blue autofluorescence 405/460 nm; series mostly up to 91.3 µM
Description: National Center for Advancing Translational Sciences [NCATS]
NIH Chemical Genomics Center [NCGC]
U.S. Environmental Protection Agency [EPA]
National Institutes of Environmental Health Sciences [NIEHS]
National Toxicology Program [NTP]
U.S. Food and Drug Administration [FDA]
Compound auto fluorescence often interferes with screening of the compound library against various biological targets and signaling pathways. Some of these compounds may have fluorophoric properties. Such properties may interfere with the assay outputs resulting in false positives and/or negatives. To decrease such complications and ensure the compound activities are relevant in terms of biological response, the Tox21 10K compound library was screened for auto fluorescence.
From the fluorophores used as reporter signals in our screening assays, the auto fluorescence equivalencies of compounds against three fluorophores have been evaluated: Triamterene, Fluorescein and Rose Bengal sodium for blue, green and red fluorescence, respectively. The fluorescence intensities were measured using Excitation/Emission wavelengths at 405/460nm, 485/535nm and 540/590nm for blue, green and red labels, respectively. This assay includes the blue fluorescence data.
Tox21 Assay Protocol Summary:
2,000 HEK293 cells in 5 uL of culture medium containing 10% dialyzed FBS per well were dispensed into black wall/clear bottom 1536-well plates using a Multidrop Combi Dispenser (Thermo Scientific). The assay plates were incubated for 4-5 hr at 37C to allow cell attachment to the well bottom, followed by the transfer of 23 nL compound or DMSO vehicle by a pintool work station (Kalypsys, San Diego, CA). After the assay plates were incubated overnight at 37C and 5% CO2, fluorescence intensities in the assay plates were measured by an Envision (PerkinElmer, Shelton, CT) plate reader using three labels for measuring blue, green and red fluorescence at […] 460, 535 and 590nm respectively.

Structure (SMILES) | outcome
CCC(C)CO (stereo not given) | inactive
Nc1ccc(S(=O)(=O)Nc2cnc3ccccc3n2)cc1 | inactive
C=C(C)C(=O)OCCOC(=O)C(=C)C | inactive
c1cc(N(CC2CO2)CC2CO2)ccc1OCC1CO1 (stereo not given) | inactive
CN(C)CCC=C1c2ccccc2CCc2ccccc21 | inactive
CCCCOCCOCCOCCO | inactive
C/C=C/C(=O)O | inactive
O=C(Nc1ccc(Cl)cc1)Nc1ccc(Cl)c(Cl)c1 | inactive
O=C1c2cccc(O)c2C(=O)c2c(O)cccc21 | inactive
CCCCOCCOCCO | inactive
CCCCc1oc2ccccc2c1C(=O)c1cc(I)c(OCCN(CC)CC)c(I)c1 | inactive
O=C(c1ccccc1)c1ccccc1O | inactive
O=C(O)c1ccccc1Nc1cccc(C(F)(F)F)c1 | inactive
O=c1oc(=O)c2cc3c(=O)oc(=O)c3cc12 | inactive
CCCC(=O)O | inactive
CCCCC(CC)COC(=O)c1ccc(N(C)C)cc1 (stereo not given) | inactive
S=C(NC1CCCCC1)NC1CCCCC1 | inactive
Cc1ccc(C)c(O)c1C | inactive
C=CC(C)(CCC=C(C)C)OC(C)=O (stereo not given) | inactive
COc1ccc(C(=O)CC(=O)c2ccc(C(C)(C)C)cc2)cc1 | inactive

Structure (SMILES) | outcome
C#C[C@]1(O)CC[C@H]2[C@@H]3CCc4cc(OC)ccc4[C@H]3CC[C@@]21C | inactive
CCOC(=O)C(C#N)=C(c1ccccc1)c1ccccc1 | inactive
CCCCNS(=O)(=O)c1ccccc1 | inactive
COc1ccc(OC)c(C(O)CNC(=O)CN)c1 (stereo not given) | inactive
OCCO | inactive
O=C1OC2(c3cc(Br)c(O)c(Br)c3Oc3c2cc(Br)c(O)c3Br)c2c(Cl)c(Cl)c(Cl)c(Cl)c21 | inactive
CCC(C)OC(=O)c1ccc(O)cc1 (stereo not given) | inactive
CC(=O)Oc1ccccc1C(=O)Nc1ncc([N+](=O)[O-])s1 | inactive
OC1CCCCCCCCCCC1 | inactive
O=[N+]([O-])c1ccc2c(c1)Cc1ccccc1-2 | inactive
CC(CCC(=O)O)(c1ccc(O)cc1)c1ccc(O)cc1 | inactive
Cc1cc2nc3c(=O)[nH]c(=O)nc-3n(C[C@H](O)[C@H](O)[C@H](O)CO)c2cc1C | inactive
O=C(COc1ccc(Cl)cc1)N1CCN(Cc2ccc3c(c2)OCO3)CC1 | inactive
NC=O | inactive
CC(=O)O[C@]1(C(C)=O)CC[C@H]2[C@@H]3C=C(Cl)C4=CC(=O)[C@@H]5C[C@@H]5[C@]4(C)[C@H]3CC[C@@]21C | inactive
O=S(=O)(O)c1ccc(O)cc1 | inactive
c1ccc2sc(SSN3CCOCC3)nc2c1 | inactive
C=C(C)C1CC=C(C)CC1 (stereo not given) | inactive
Cn1cnc([N+](=O)[O-])c1Sc1ncnc2nc[nH]c12 | inactive
COc1cccc2c1C(=O)c1c(O)c3c(c(O)c1C2=O)C[C@@](O)(C(=O)CO)C[C@@H]3O[C@H]1C[C@H](N)[C@H](O)[C@H](C)O1 | inactive

— PubChem BioAssay (Tox21)
